From the supplement of paper PMC4840960
± gives the standard deviation of the averaged measurements.

Key:
[1] = test system: E18 rat cortical neuron-glia co-culture; experiment: fiber score / MBP score (myelination specific beyond OL differentiation) (ratio); higher = more myelination-specific MBP alignment; settings: treatment time: 8 days (DIV5-DIV13)
Method in brief: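 Library compounds were applied at 1 or 5 µM in myelination medium, DIV5 to DIV13, to primary E18 rat cortical co-cultures grown at 20,000 cells/well in 96-well plates. After 4 % paraformaldehyde fixation and MBP/Olig2/DAPI immunostaining, four 10X fields per well in duplicate wells were scored. Each value is continuous MBP fiber length per Olig2+ nucleus divided by thresholded MBP area × intensity per Olig2+ nucleus.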

[2] = test system: E18 rat cortical neuron-glia co-culture; experiment: myelination (MBP fiber length per Olig2+ nucleus), % of 1 µM DAPT response (DMSO = 0) (% of DAPT); higher = more myelination, active = 50 or more; settings: treatment time: 8 days (DIV5-DIV13)
Method in brief: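 Library compounds at 1 or 5 µM in myelination medium were applied from DIV5 to DIV13 to papain-dissociated E18 rat cortical co-cultures seeded at 20,000 cells/well on poly-d-lysine/laminin 96-well plates. Fixed cells (4 % paraformaldehyde) were immunostained for MBP and Olig2 with DAPI, and four 10X fields were analysed in each duplicate well. Continuous straight MBP fiber length per Olig2+ nucleus was set to 0 for 0.1 % DMSO and to 100 for a 1 µM positive control.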

SMILES | fiber score / MBP score ([1]; 1 µM) | fiber score / MBP score ([1]; 5 µM) | myelination ([2]; 1 µM) | myelination ([2]; 5 µM)
CC(C)C[C@H](NC(=O)[C@@H](COC(C)(C)C)NC(=O)[C@H](Cc1ccc(O)cc1)NC(=O)[C@H](CO)NC(=O)[C@H](Cc1c[nH]c2ccccc12)NC(=O)[C@H](Cc1cnc[nH]1)NC(=O)[C@@H]1CCC(=O)N1)C(=O)N[C@@H](CCCNC(=N)N)C(=O)N1CCC[C@H]1C(=O)NNC(N)=O [Goserelin] | 0.788 | 0.867 | -8.02 (inactive) | -4.2 (inactive)
C=C[C@H]1CN2CC[C@H]1C[C@H]2[C@H](O)c1ccnc2ccc(OC)cc12 [Quinine] | 0.921 | 0.644 | -1.48 (inactive) | -11.3 (inactive)
O=C(O)Cc1ccccc1Nc1c(Cl)cccc1Cl [Diclofenac] | 0.824 | 0.883 | -25.4 (inactive) | -15.6 (inactive)
COc1cc2nc(N(C)CCCNC(=O)C3CCCO3)nc(N)c2cc1OC (centres undefined) [Alfuzosin] | 0.472 | 0.636 | -57.9 (inactive) | -36.4 (inactive)
CC1(C)O[C@@H]2C[C@H]3[C@@H]4C[C@H](F)C5=CC(=O)C=C[C@]5(C)[C@@]4(F)[C@@H](O)C[C@]3(C)[C@]2(C(=O)CO)O1 [Fluocinolone Acetonide] | 1.4 | 0.825 | 22.3 (inactive) | 6.47 (inactive)
CC(=O)CCCCn1c(=O)c2c(ncn2C)n(C)c1=O [Pentoxifylline] | 0.817 ± 0.062 | 0.839 ± 0.17 | -4.66 (inactive) | -23.8 (inactive)
COc1cc(N)c(Cl)cc1C(=O)NC1CCN(CCCOc2ccc(F)cc2)CC1OC (centres undefined) [Cisapride] | 0.935 | 0.515 | -1.62 (inactive) | -10.2 (inactive)
CC(=O)Nc1ccc(CC(=O)O)cc1 [Actarit] | 0.756 | 0.778 | -13.9 (inactive) | -10.1 (inactive)
O=c1cnn([C@@H]2O[C@H](CO)[C@@H](O)[C@H]2O)c(=O)[nH]1 [Azauridine] | 0.944 | 0.453 | -6.45 (inactive) | -26.1 (inactive)
CCN(CC)CCNC(=O)c1ccc(N)cc1 [Procainamide] | 0.82 | 1.19 | -8.23 (inactive) | 4.78 (inactive)
O=C1N(c2ccccc2)c2ccccc2C1(Cc1ccncc1)Cc1ccncc1 [Linopirdine] | 0.779 | 0.73 | -4.06 (inactive) | -12 (inactive)
C=CC1=C(C(=O)O)N2C(=O)[C@@H](NC(=O)/C(=N\O)c3csc(N)n3)[C@H]2SC1 [Cefdinir] | 0.926 | 0.824 | 1.23 (inactive) | -0.0683 (inactive)
CC(C)OC(=O)C(C)(C)Oc1ccc(C(=O)c2ccc(Cl)cc2)cc1 [Fenofibrate] | 0.901 | 0.661 | -0.815 (inactive) | 21.8 (inactive)
C#C[C@]1(OC(C)=O)CC[C@H]2[C@@H]3CCC4=CC(=O)CC[C@@H]4[C@H]3CC[C@@]21C [Norethisterone acetate] | 0.907 | 0.989 | -8.44 (inactive) | -6.86 (inactive)
OCCOCCN1CCN(C2=Nc3ccccc3Sc3ccccc32)CC1 [Quetiapine hemifumarate] | 0.545 | 0.327 | -10 (inactive) | -19.9 (inactive)
CN(C)C(=O)C(CCN1CCC(O)(c2ccc(Cl)cc2)CC1)(c1ccccc1)c1ccccc1 [Loperamide] | 0.58 | 0.368 | -10.1 (inactive) | -21 (inactive)
CC(=O)[C@H]1CC[C@H]2[C@@H]3C[C@H](C)C4=CC(=O)CC[C@]4(C)[C@H]3[C@@H](O)C[C@]12C [Medrysone] | 1.11 | 1.1 | 5.47 (inactive) | 6.18 (inactive)
O=C1NC(C(=O)O)CS1 (centres undefined) [2-oxothiazolidine-4-carboxylic acid] | 0.704 | 0.758 | -34.3 (inactive) | -59.9 (inactive)
CCCNC(C)C(=O)Nc1ccccc1C (centres undefined) [Prilocaine] | 0.73 | 1.1 | -5.12 (inactive) | 9.24 (inactive)
O=C(NCCO[N+](=O)[O-])c1cccnc1 [Nicorandil] | 0.852 | 1.17 | -8.12 (inactive) | -1.77 (inactive)
CC(=O)S[C@@H]1CC2=CC(=O)CC[C@]2(C)[C@H]2CC[C@@]3(C)[C@@H](CC[C@@]34CCC(=O)O4)[C@H]12 [Spironolactone] | 0.765 | 1.22 | -5.5 (inactive) | 6.33 (inactive)
CC(Oc1c(Cl)cccc1Cl)C1=NCCN1 (centres undefined) [lofexidine] | 0.929 | 1.1 | -15.8 (inactive) | 2.57 (inactive)
CCOC(=O)C1=C(C)NC(C)=C(C(=O)OC)C1c1cccc([N+](=O)[O-])c1 (centres undefined) [Nitrendipine] | 0.92 | 1.09 | -7.81 (inactive) | 1.09 (inactive)
O=C(O)c1cc(=O)c2c(OCC(O)COc3cccc4oc(C(=O)O)cc(=O)c34)cccc2o1 [Cromolyn Sodium] | 0.501 | 0.409 | -7.17 (inactive) | -12.9 (inactive)
Cc1cc2c(s1)Nc1ccccc1N=C2N1CCN(C)CC1 [Olanzapine] | 1.2 | 0.751 | -0.209 (inactive) | -13.5 (inactive)
O=C1c2cccc3c2[C@H](CCC3)CN1[C@@H]1CN2CCC1CC2 [Palonosetron] | 0.728 | 0.587 | -11.1 (inactive) | -11.5 (inactive)

SMILES | fiber score / MBP score ([1]; 1 µM) | fiber score / MBP score ([1]; 5 µM) | myelination ([2]; 1 µM) | myelination ([2]; 5 µM)
CC(C)n1c(/C=C/C(O)CC(O)CC(=O)O)c(-c2ccc(F)cc2)c2ccccc21 (centres undefined) [Fluvastatin] | 0.312 | 0.319 | -15.7 (inactive) | -13.7 (inactive)
CCN1CC(CCN2CCOCC2)C(c2ccccc2)(c2ccccc2)C1=O (centres undefined) [Doxapram] | 0.83 | 0.769 | -10.9 (inactive) | -11 (inactive)
CC1=C(/C=C/C(C)=C/C=C/C(C)=C\C(=O)O)C(C)(C)CCC1 [Isotretinoin] | 0.294 | 0.414 | -16.1 (inactive) | -11.8 (inactive)
N[C@@H]1CONC1=O [Cycloserine] | 0.562 ± 0.18 | 0.637 | -22.5 (inactive) | -32.4 (inactive)
COc1cc(C)nc(-n2nc(C)cc2OC)n1 [Epirizole] | 0.549 | 0.623 | -20.5 (inactive) | -13.2 (inactive)
CC(C)NCC(O)COc1cccc2ccccc12 (centres undefined) [Propranolol] | 1.55 | 0.95 | 9.85 (inactive) | 1.55 (inactive)
O=C1CC2(CCCC2)CC(=O)N1CCCCN1CCN(c2ncccn2)CC1 [Buspirone] | 0.713 | 0.313 | -14.9 (inactive) | -34 (inactive)
Nc1nc(N)c2nc(-c3ccccc3)c(N)nc2n1 [Triamterene] | 1.39 | 1.62 | 68.5 | 461 (active)
CN1CCCC(n2nc(Cc3ccc(Cl)cc3)c3ccccc3c2=O)CC1 (centres undefined) [Azelastine] | 0.861 | 0.855 | -2.34 (inactive) | -2.84 (inactive)
NC[C@H](O)c1ccc(O)c(O)c1 [Norepinephrine] | 0.663 | 0.756 | -41.6 (inactive) | -38.4 (inactive)
CCn1cc(C(=O)O)c(=O)c2cc(F)c(N3CCNCC3)cc21 [Norfloxacin] | 0.701 | 0.729 | -19.9 (inactive) | -11.1 (inactive)
COc1ccc(OC)c(C(O)CNC(=O)CN)c1 (centres undefined) [Midodrine] | 0.492 | 0.885 | -19.2 (inactive) | -8.37 (inactive)
CCc1cc(C(N)=S)ccn1 [Ethionamide] | 0.983 | 1.1 | -1.99 (inactive) | 3.35 (inactive)
CC(C)NCC(O)COc1cccc2[nH]ccc12 (centres undefined) [Pindolol] | 1.07 | 0.955 | -3.4 (inactive) | -3.46 (inactive)
CN(CCOc1ccc(NS(C)(=O)=O)cc1)CCc1ccc(NS(C)(=O)=O)cc1 [Dofetilide] | 1.2 | 0.728 | 10.4 (inactive) | -13.2 (inactive)
C[C@H](CCC(=O)O)[C@H]1CC[C@H]2[C@@H]3[C@H](O)C[C@@H]4C[C@H](O)CC[C@]4(C)[C@H]3CC[C@]12C [Chenodeoxycholic Acid] | 0.861 | 0.787 | -8.08 (inactive) | -12 (inactive)
Cc1c(O)cccc1C(=O)N[C@@H](CSc1ccccc1)[C@H](O)CN1C[C@H]2CCCC[C@H]2C[C@H]1C(=O)NC(C)(C)C [Nelfinavir] | 0.779 | 0.634 | -42.1 (inactive) | -44.3 (inactive)
NC12CC3CC(CC(C3)C1)C2 [Amantadine] | 0.736 | 0.883 | -4.46 (inactive) | 0.678 (inactive)
CNC(=C[N+](=O)[O-])NCCSCc1csc(CN(C)C)n1 [Nizatidine] | 0.895 | 0.816 | -8.02 (inactive) | -29.5 (inactive)
COc1cc2nc(N3CCN(C(=O)c4ccco4)CC3)nc(N)c2cc1OC [Prazosin] | 0.568 | 1 | -38.1 (inactive) | 3.87 (inactive)
O=c1n(CCCN2CCN(c3cccc(Cl)c3)CC2)nc2ccccn12 [Trazodone] | 0.819 | 0.5 | -42.9 (inactive) | -62.2 (inactive)
CCCCC1=NC2(CCCC2)C(=O)N1Cc1ccc(-c2ccccc2-c2nnn[nH]2)cc1 [Irbesartan] | 0.679 | 0.752 | -12.8 (inactive) | -10.8 (inactive)
Cn1cnc([N+](=O)[O-])c1Sc1ncnc2[nH]cnc12 [Azathioprine] | 0.762 | 0.822 | -10.3 (inactive) | -32.9 (inactive)
Cc1ncc([N+](=O)[O-])n1CC(O)CCl (centres undefined) [Ornidazole] | 0.58 | 0.686 | -14.7 (inactive) | -1.4 (inactive)
CC(C)[N+]1(C)[C@@H]2CC[C@H]1C[C@@H](OC(=O)C(CO)c1ccccc1)C2 (some centres undefined) [Ipratropium] | 0.783 | 1.52 | 0.204 (inactive) | 32.8 (inactive)
